Results reported in PubChem BioAssay.
Active and inactive are the calls of the source.

Tests used:
[1] = target: Albumin (Bos taurus) (UniProt P02769); test: bovine serum albumin binders on microarray, profiling panel, artefact control for SMM control protein annotation, biochemical, small-molecule microarray, Alexa647 label, 635/667 nm fluorescence (AID 1118); conditions: BSA-A647 binding, fluorescence 635 nm, higher = more signal;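 further: score merges 667 nm emission intensity and signal-to-noise per printed compound spot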
Albumin (Bos taurus), sequence (P02769 whole entry, looked up): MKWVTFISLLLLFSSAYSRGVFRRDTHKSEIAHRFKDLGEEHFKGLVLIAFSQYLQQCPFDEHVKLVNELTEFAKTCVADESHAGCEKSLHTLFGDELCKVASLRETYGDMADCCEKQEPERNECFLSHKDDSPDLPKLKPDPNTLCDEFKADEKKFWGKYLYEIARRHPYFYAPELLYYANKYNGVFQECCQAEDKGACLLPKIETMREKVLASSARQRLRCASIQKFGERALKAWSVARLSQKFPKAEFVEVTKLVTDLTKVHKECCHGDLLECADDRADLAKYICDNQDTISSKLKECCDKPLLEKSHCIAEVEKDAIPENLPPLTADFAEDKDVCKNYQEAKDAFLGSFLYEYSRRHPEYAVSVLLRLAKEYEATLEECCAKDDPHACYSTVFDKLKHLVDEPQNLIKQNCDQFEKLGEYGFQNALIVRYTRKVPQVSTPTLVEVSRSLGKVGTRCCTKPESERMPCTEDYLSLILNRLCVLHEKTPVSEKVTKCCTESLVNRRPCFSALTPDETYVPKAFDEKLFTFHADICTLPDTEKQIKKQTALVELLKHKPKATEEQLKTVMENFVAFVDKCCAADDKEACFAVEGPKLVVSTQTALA

[2] = small-molecule microarray binders of probe aXIP, primary screen, biochemical, NeuroSMM set, 635/667 nm fluorescence (AID 1119); conditions: higher = more signal, called active from +8 up or from −8 down;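 further: probe is the protein aXip251-270 applied at 1 µg/mL to compound-printed slides; binding of probe to printed compounds measured as 667 nm fluorescence plus signal to noise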
[3] = small-molecule binders of probe aNOTCH3, primary screen, biochemical, small-molecule microarray, 635/667 nm fluorescence (AID 1120); conditions: higher = more signal;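 further: probe is a biotin-tagged antibody raised against NOTCH3 rather than NOTCH3 protein; score merges spot fluorescence near 667 nm with spot signal to noise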
[4] = small-molecule binders of probe aNOTCH2, primary screen, biochemical, small-molecule microarray, 635/667 nm fluorescence (AID 1121); conditions: higher = more signal;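 further: score merges feature fluorescence read at 667 nm with its signal to noise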
[5] = target: Carbonic anhydrase 2 (Homo sapiens) (UniProt P00918); test: CAII small-molecule binders, profiling panel, biochemical, small-molecule microarray, Alexa647-labelled CAII (AID 1122); conditions: CAII-A647 binding fluorescence, higher = more signal
[6] = COS7 lysate on small-molecule microarray, probe aHis, 635 nm (AID 1123); conditions: COS7 cell lysate, fluorescence, higher = more signal;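 further: z-score combines 667nm fluorescence intensity with signal-to-noise per printed compound spot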
[7] = compound binding in COS7 lysate, probe aLAP1, primary screen, cell lysate, small-molecule microarray (AID 1124); conditions: probe aLAP1, fluorescence, higher = more signal;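 further: lysate comes from COS7 cells expressing LAP1 and is applied at 0.3 µg/mL; score merges spot fluorescence near 667 nm with signal-to-noise over triplicate slides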
[8] = test system: Sam68 (KHDRBS1); test: Sam68 small-molecule binders, primary screen, biochemical, small-molecule microarray, 635 nm fluorescence (AID 1125); conditions: small-molecule microarray binding, higher = more signal;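 further: score merges 667 nm channel intensity with signal to noise over triplicate slides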
[9] = test system: Chordin-like protein 2 (CHRDL2); test: CHRDL2 small-molecule binders, primary screen, biochemical, small-molecule microarray, 635 nm fluorescence (AID 1126); conditions: small-molecule microarray binding, fluorescence 635 nm; higher = more signal;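 further: printed compound slides probed with Chrdl2 protein at 4 µg/mL for 1 h at 4 C; score merges 667 nm emission intensity with signal to noise over three replicate slides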
[10] = target: Concanavalin-A (Canavalia ensiformis) (UniProt P02866); test: ConA small-molecule binders, primary screen, artefact control for SMM control protein annotation, biochemical, small-molecule microarray, Alexa647 label, 635 nm (AID 1127); conditions: ConA-A647 binding fluorescence, higher = more signal;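 further: z combines 667 nm emission intensity with signal-to-noise across three replicate slides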
Concanavalin-A (Canavalia ensiformis), sequence (P02866 whole entry, looked up): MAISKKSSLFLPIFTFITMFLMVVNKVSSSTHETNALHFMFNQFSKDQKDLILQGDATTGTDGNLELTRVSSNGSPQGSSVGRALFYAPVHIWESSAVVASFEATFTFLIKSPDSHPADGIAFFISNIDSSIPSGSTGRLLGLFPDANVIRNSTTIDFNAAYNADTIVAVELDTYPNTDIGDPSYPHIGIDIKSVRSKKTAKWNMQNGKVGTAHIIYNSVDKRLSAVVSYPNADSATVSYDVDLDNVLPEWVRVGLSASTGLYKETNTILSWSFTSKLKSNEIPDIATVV

[11] = anti-His antibody binders, primary screen, artefact control for SMM control protein annotation, biochemical, small-molecule microarray, 635 nm fluorescence (AID 1128); conditions: anti-His Alexa647 antibody binding, higher = more signal;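 further: score merges feature fluorescence with signal-to-noise for each printed compound spot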
[12] = test system: Human papillomavirus type 1a E7 protein (residues 1-88); test: HPV1a E7 small-molecule binders, primary screen, biochemical, small-molecule microarray, residues 1-88, 635 nm (AID 1129); conditions: small-molecule microarray binding, fluorescence 635 nm; higher = more signal
[13] = target: Focal adhesion kinase 1 (Homo sapiens) (UniProt Q05397); test: small-molecule microarray binders of FAK, primary screen, biochemical, 635/667 nm fluorescence, BSA, DTT (AID 1130); conditions: PTK2 binding, 635 nm fluorescence, higher = more signal;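 further: composite of spot emission at 667 nm and signal to noise over triplicate slides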
Focal adhesion kinase 1 (Homo sapiens), sequence (Q05397 whole entry, looked up): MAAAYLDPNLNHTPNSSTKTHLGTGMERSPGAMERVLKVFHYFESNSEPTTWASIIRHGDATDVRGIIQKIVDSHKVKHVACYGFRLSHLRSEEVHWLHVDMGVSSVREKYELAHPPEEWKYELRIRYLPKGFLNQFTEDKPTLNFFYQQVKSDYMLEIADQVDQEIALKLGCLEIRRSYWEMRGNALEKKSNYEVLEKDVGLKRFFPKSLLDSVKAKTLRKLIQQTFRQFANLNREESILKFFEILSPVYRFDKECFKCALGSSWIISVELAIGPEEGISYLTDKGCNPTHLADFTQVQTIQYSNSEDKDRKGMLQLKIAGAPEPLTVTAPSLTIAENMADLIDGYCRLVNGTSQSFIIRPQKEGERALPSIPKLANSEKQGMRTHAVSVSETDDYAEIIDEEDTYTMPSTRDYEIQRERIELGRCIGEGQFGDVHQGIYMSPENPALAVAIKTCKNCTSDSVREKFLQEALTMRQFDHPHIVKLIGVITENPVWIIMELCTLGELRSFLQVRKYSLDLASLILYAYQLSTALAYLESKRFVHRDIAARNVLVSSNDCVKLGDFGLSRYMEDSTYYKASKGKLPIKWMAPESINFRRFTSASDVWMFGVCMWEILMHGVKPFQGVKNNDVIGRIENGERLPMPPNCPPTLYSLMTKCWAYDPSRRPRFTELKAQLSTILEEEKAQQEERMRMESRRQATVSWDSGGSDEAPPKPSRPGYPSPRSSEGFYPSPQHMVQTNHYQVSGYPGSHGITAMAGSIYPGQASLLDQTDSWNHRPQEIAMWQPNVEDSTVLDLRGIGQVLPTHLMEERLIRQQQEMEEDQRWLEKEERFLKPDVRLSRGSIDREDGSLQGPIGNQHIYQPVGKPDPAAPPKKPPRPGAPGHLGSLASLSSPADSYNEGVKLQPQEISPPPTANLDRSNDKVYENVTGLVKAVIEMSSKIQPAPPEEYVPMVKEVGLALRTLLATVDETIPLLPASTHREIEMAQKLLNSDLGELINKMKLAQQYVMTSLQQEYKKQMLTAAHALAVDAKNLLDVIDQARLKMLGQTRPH

[14] = test system: Fibrinogen (Alexa647-labelled); test: fibrinogen binders on compound microarrays, profiling panel, artefact control for SMM control-protein annotation, biochemical, small-molecule microarray, 635/667 nm fluorescence (AID 1131); conditions: fibrinogen-A647 binding fluorescence, higher = more signal;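 further: z-score merges 667 nm fluorescence with per-spot signal-to-noise over triplicate slides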
[15] = target: Follistatin (Homo sapiens) (UniProt P19883); test: follistatin binders on small-molecule microarrays, primary screen, biochemical, small-molecule microarray, 635/667 nm fluorescence (AID 1132); conditions: FST binding, 635 nm fluorescence, higher = more signal
Follistatin (Homo sapiens), sequence (P19883 whole entry, looked up): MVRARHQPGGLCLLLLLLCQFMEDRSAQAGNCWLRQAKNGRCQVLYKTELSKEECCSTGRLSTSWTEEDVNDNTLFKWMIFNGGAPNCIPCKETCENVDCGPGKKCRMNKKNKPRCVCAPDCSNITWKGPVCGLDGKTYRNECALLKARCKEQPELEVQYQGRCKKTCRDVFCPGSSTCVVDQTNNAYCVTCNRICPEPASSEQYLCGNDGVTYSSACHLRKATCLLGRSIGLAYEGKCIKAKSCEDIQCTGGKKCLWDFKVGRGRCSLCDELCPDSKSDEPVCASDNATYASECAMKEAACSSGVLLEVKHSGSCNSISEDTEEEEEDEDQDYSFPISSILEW

[16] = target: Fibroblast growth factor 2 (Homo sapiens) (UniProt P09038); test: FGF2 binders on small-molecule microarrays, primary screen, biochemical, small-molecule microarray, 635/667 nm fluorescence (AID 1133); conditions: small-molecule microarray binding, FGF2, fluorescence 635/667; higher = more signal
Fibroblast growth factor 2 (Homo sapiens), sequence (P09038 whole entry, looked up): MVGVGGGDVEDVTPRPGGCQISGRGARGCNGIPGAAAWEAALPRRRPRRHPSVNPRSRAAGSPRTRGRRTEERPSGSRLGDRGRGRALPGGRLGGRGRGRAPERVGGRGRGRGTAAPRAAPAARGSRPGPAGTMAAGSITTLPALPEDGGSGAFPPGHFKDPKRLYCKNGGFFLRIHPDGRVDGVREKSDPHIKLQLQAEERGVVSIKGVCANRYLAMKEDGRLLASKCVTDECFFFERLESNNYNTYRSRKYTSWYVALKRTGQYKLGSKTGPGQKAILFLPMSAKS

[17] = mitochondrial membrane potential change in A549 cells, profiling panel, cell-based, JC-1 fluorescence, basal, 24 h, 100 nL (AID 1138); conditions: higher = more signal;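 further: A549 lung adenocarcinoma cells under basal conditions with no added stimulus; test concentration not given here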
[18] = test system: Lefty1; test: Lefty1 binders on small-molecule microarrays, primary screen, biochemical, small-molecule microarray, 635/667 nm fluorescence (AID 1139); conditions: small-molecule microarray binding, fluorescence 635/667; higher = more signal
[19] = test system: wheat germ agglutinin (Triticum aestivum), Alexa647-labelled; test: wheat germ agglutinin binders on compound microarrays, profiling panel, artefact control for SMM control-protein annotation, biochemical, small-molecule microarray, 635/667 nm fluorescence (AID 1140); conditions: WGA-A647 binding, 635 nm fluorescence, higher = more signal;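 further: score merges 667 nm feature emission with signal to noise over triplicate slides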
[20] = target: Luciferin 4-monooxygenase (Photinus pyralis) (UniProt P08659); test: firefly luciferase enzyme inhibitors, primary screen, biochemical, luminescence, purified enzyme, 2006 set (AID 1141); conditions: SteadyGlo luminescence, 30 min, higher = more signal, called active from +8 up or from −8 down;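 further: cell-free assay with purified firefly luciferase at 100 ng per well in PBS; test concentration not given here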
Luciferin 4-monooxygenase (Photinus pyralis), sequence (P08659 whole entry, looked up): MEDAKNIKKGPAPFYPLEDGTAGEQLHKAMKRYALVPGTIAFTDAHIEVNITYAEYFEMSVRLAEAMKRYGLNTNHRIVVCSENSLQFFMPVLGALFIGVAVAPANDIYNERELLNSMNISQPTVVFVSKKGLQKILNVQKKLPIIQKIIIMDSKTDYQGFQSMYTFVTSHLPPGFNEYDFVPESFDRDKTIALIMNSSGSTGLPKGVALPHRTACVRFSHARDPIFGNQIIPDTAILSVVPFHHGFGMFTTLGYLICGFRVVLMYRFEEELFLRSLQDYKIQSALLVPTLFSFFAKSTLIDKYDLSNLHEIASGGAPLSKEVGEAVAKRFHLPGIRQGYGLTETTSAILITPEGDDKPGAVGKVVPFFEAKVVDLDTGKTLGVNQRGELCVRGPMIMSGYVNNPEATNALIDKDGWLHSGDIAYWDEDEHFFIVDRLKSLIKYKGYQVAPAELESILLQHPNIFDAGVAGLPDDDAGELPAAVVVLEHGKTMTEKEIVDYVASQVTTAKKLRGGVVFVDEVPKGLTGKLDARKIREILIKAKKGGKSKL

C=CCC(OC(C)=O)[C@@H]1[C@@H](N(Cc2cccc3ccccc23)C(=O)Cc2ccc(OC)cc2)c2cc(OCCCO)ccc2N1C(=O)Cc1ccc2ccccc2c1 (stereo not given in full)
composite z-score [1]: -0.0328 | composite Z-score [2]: 0.181 (inactive) | composite z-score [3]: -0.0584 | composite z-score [4]: -0.159 | composite z-score [5]: 0.0435 | composite z-score [6]: 1.17 | composite z-score [7]: 0.078 | composite z-score [8]: -0.0489 | composite z-score [9]: 0.116 | composite z-score [10]: -0.154 | composite z-score [11]: -0.538 | composite z-score [12]: -0.609 | composite z-score [13]: -0.495 | composite z-score [14]: -0.331 | composite z-score [15]: 0.688 | composite z-score [16]: 0.182 | z-score [17]: 0.309 | composite z-score [18]: 0.353 | composite z-score [19]: 0.507 | z-score [20]: 0.969 (inactive)

COC(=O)[C@@]1(Cc2ccccc2)[C@H]2c3cc(C(=O)N4CCCC4)n(Cc4ccc(OC)c(OC)c4)c3C[C@H]2CN1C(=O)c1ccccc1
composite z-score [1]: 0.909 | composite Z-score [2]: 0.651 (inactive) | composite z-score [3]: 1.11 | composite z-score [4]: 0.204 | composite z-score [5]: 0.853 | composite z-score [6]: 3.22 | composite z-score [7]: 0.382 | composite z-score [8]: 1.04 | composite z-score [9]: -1.05 | composite z-score [10]: 0.827 | composite z-score [11]: 0.682 | composite z-score [12]: 1.27 | composite z-score [13]: 0.916 | composite z-score [14]: 1.03 | composite z-score [15]: 0.528 | composite z-score [16]: -0.502 | z-score [17]: 1.99 | composite z-score [18]: -0.115 | composite z-score [19]: 0.863 | z-score [20]: 2.75 (inactive)

O=C1O[C@@H](c2ccccc2)[C@@H](c2ccccc2)N2[C@@H](c3ccc(OCCO)cc3)[C@]3(C(=O)Nc4ccc(C#CCCO)cc43)[C@@H](C(=O)O)[C@H]12
composite z-score [1]: 0.559 | composite Z-score [2]: 0.919 (inactive) | composite z-score [3]: 0.955 | composite z-score [4]: 0.516 | composite z-score [5]: 0.746 | composite z-score [6]: 2.2 | composite z-score [7]: 0.636 | composite z-score [8]: 1.28 | composite z-score [9]: 1.02 | composite z-score [10]: 1.15 | composite z-score [11]: 2.76 | composite z-score [12]: 1.14 | composite z-score [13]: 0.453 | composite z-score [14]: 0.95 | composite z-score [15]: 1.11 | composite z-score [16]: 0.871 | z-score [17]: 0.329 | composite z-score [18]: 0.45 | composite z-score [19]: 1.14 | z-score [20]: -1.71 (inactive)

O=C1O[C@H](c2ccccc2)[C@H](c2ccccc2)N2[C@H]1[C@@H](C(=O)N1CCN(c3ncccn3)CC1)[C@]1(C(=O)Nc3ccc(C#CCCO)cc31)[C@H]2c1ccc(O)cc1
composite z-score [1]: 0.627 | composite Z-score [2]: -0.777 (inactive) | composite z-score [3]: 0.171 | composite z-score [4]: -0.11 | composite z-score [5]: 0.413 | composite z-score [6]: 1.88 | composite z-score [7]: 0.608 | composite z-score [8]: 0.574 | composite z-score [9]: 0.0231 | composite z-score [10]: 1.01 | composite z-score [11]: 0.144 | composite z-score [12]: 0.762 | composite z-score [13]: 1.38 | composite z-score [14]: 0.888 | composite z-score [15]: 0.809 | composite z-score [16]: 0.115 | z-score [17]: -0.683 | composite z-score [18]: 0.186 | composite z-score [19]: 0.766 | z-score [20]: -0.538 (inactive)

COC(=O)[C@@]1(Cc2ccc(F)cc2)[C@H]2c3cc(C(=O)N(C)C)n(C)c3C[C@H]2CN1C(=O)c1ccccc1
composite z-score [1]: 0.637 | composite Z-score [2]: 0.343 (inactive) | composite z-score [3]: 0.224 | composite z-score [4]: 0.352 | composite z-score [5]: 0.777 | composite z-score [6]: 1.37 | composite z-score [7]: 0.33 | composite z-score [8]: -0.333 | composite z-score [9]: -0.401 | composite z-score [10]: 0.768 | composite z-score [11]: 2.58 | composite z-score [12]: 0.372 | composite z-score [13]: 0.154 | composite z-score [14]: -0.0862 | composite z-score [15]: -0.524 | composite z-score [16]: 0.263 | z-score [17]: 0.239 | composite z-score [18]: -0.795 | composite z-score [19]: 0.229 | z-score [20]: 0.053 (inactive)

CC1CC/C=C\[C@H]2OC34C=CCN(CCN5CCOCC5)C(=O)[C@H]3N(CCCO)C(=O)[C@@H]4C2C(=O)O1 (stereo not given in full)
composite z-score [1]: -1.3 | composite Z-score [2]: 0.0485 (inactive) | composite z-score [3]: -0.068 | composite z-score [4]: -0.164 | composite z-score [5]: 0.91 | composite z-score [6]: -0.531 | composite z-score [7]: 0.305 | composite z-score [8]: 0.0414 | composite z-score [9]: -0.727 | composite z-score [10]: -0.187 | composite z-score [11]: 0.549 | composite z-score [12]: -1.13 | composite z-score [13]: -0.381 | composite z-score [14]: -1.22 | composite z-score [15]: -0.298 | composite z-score [16]: -0.311 | z-score [17]: -0.296 | composite z-score [18]: -0.265 | composite z-score [19]: -0.133 | z-score [20]: 0.201 (inactive)

NC(=O)NCC#Cc1ccc2c(c1)[C@]1(C(=O)N2)[C@H](c2ccc(OCCO)cc2)N2[C@H](c3ccccc3)[C@H](c3ccccc3)OC(=O)[C@H]2[C@@H]1C(=O)NC[C@H](O)c1ccccc1
composite z-score [1]: 0.335 | composite Z-score [2]: 0.691 (inactive) | composite z-score [3]: 0.0237 | composite z-score [4]: -0.147 | composite z-score [5]: 0.428 | composite z-score [6]: 0.485 | composite z-score [7]: -0.146 | composite z-score [8]: -0.449 | composite z-score [9]: 0.0046 | composite z-score [10]: 1.03 | composite z-score [11]: -0.454 | composite z-score [12]: 0.542 | composite z-score [13]: 0.115 | composite z-score [14]: 0.879 | composite z-score [15]: 1.25 | composite z-score [16]: -0.0515 | z-score [17]: -1.08 | composite z-score [18]: 0.395 | composite z-score [19]: 0.259 | z-score [20]: 0.409 (inactive)

COC(=O)C1=CC(CCCO)=CC(c2cccs2)N(Cc2cc3c(cc2Br)OCO3)C=C1C(=O)OC (stereo not given)
composite z-score [1]: 0.739 | composite Z-score [2]: 1.26 (inactive) | composite z-score [3]: 0.062 | composite z-score [4]: -0.0645 | composite z-score [5]: 0.769 | composite z-score [6]: 2.43 | composite z-score [7]: 0.0385 | composite z-score [8]: 1.3 | composite z-score [9]: 0.249 | composite z-score [10]: 1.21 | composite z-score [11]: 2.57 | composite z-score [12]: 1.25 | composite z-score [13]: 0.87 | composite z-score [14]: 0.999 | composite z-score [15]: 1.08 | composite z-score [16]: 1.43 | z-score [17]: 1.33 | composite z-score [18]: 0.273 | composite z-score [19]: 1.13 | z-score [20]: -1.39 (inactive)

CCOc1cc(C(O)C2C=CC3C(=O)N(c4ccccc4)C(=O)C3N2Nc2ccccc2F)ccc1O (stereo not given)
composite z-score [1]: 0.799 | composite Z-score [2]: -0.209 (inactive) | composite z-score [3]: 0.533 | composite z-score [4]: 0.433 | composite z-score [5]: 0.826 | composite z-score [6]: 2.75 | composite z-score [7]: 0.0411 | composite z-score [8]: 0.339 | composite z-score [9]: 0.0988 | composite z-score [10]: 0.666 | composite z-score [11]: 0.532 | composite z-score [12]: 0.316 | composite z-score [13]: -0.0063 | composite z-score [14]: -0.428 | composite z-score [15]: 0.106 | composite z-score [16]: -0.107 | z-score [17]: -0.638 | composite z-score [18]: -0.541 | composite z-score [19]: 0.886 | z-score [20]: -1.38 (inactive)

CCCN1C(=O)[C@]2(CCC(=O)OC(C)(C)C)N=C(c3ccc(OCCCO)cc3)O[C@@H]2c2ccccc21
composite z-score [1]: 0.151 | composite Z-score [2]: -0.12 (inactive) | composite z-score [3]: -0.0044 | composite z-score [4]: -0.0732 | composite z-score [5]: 0.2 | composite z-score [6]: 1.42 | composite z-score [7]: 0.651 | composite z-score [8]: 0.8 | composite z-score [9]: 0.405 | composite z-score [10]: 1.03 | composite z-score [11]: 0.144 | composite z-score [12]: 1.01 | composite z-score [13]: 0.497 | composite z-score [14]: 0.496 | composite z-score [15]: 1.49 | composite z-score [16]: 0.714 | z-score [17]: 0.719 | composite z-score [18]: 0.37 | composite z-score [19]: 0.0961 | z-score [20]: -1.55 (inactive)
